Source: PubChem BioAssay (National Center for Advancing Translational Sciences (NCATS))
Rows were chosen to be rich in hits. Some 6% of all compounds tested hit in one or more screens of this group.
D3 antag – blocks the human D3 dopamine receptor; 360,000 compounds, 2.5% hits; max response, negative = inhibition, %; AID 652054; D3R cells, DiscoveRx beta-arrestin luminescence, antagonist mode; stronger effect = lower value; in the data active = max response below about -50%; inconclusive = no clear call, values can overlap the other calls; also: % is scaled to controls: 0 for no effect and ±100 for the full control effect
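Cells expressing the human receptor were seeded at 1500 cells/well, incubated overnight at 37 degrees C in 5% CO2, then exposed to library compounds with dopamine controls for 90 minutes at 37 degrees C before luminescent detection.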
Chronic BCR inh – chronic active BCR signaling inhibition | ABC-DLBCL IkBa-CBG/CBR reporter, luminescence ratio, 4 h | Potency, µM (titrated, usually from 46.1 µM), for the others: at the highest dose activity change, negative = inhibition, hits mostly inhibitors | 340,000 compounds, 0.05% hits; active = well fitted inhibition curve with a large enough effect in the signal ratio, with a control signal flat, not every such curve was filed as active; inconclusive = small, poorly fitted or top-dose-only effect, or effect the other way, or a change in a side signal; the % refers to the signal ratio;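 also: potency is read from the fitted curve at half-maximal effect; plate controls were basal doxycycline-induced cells for no effect and cells given 10 µM MG132 for full effect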
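Cell line TMD8 (human ABC DLBCL), stably expressing tet-inducible CBG68-IkBa fusion and CBR; IMDM/0.5% FBS; cpd up to 46 uM; dox induction, 4 h, 37C/5% CO2; dual luminescence; green/red ratio; MG132 control.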
DRD3 agonist – D3 dopamine receptor (human) agonism; P35462; D3R DiscoveRx beta-arrestin cells, luminescence, 90 min; max activation, %; 410,000 compounds, 0.58% hits; in the data active = max activation above about 30%; also: 0% is about no effect
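Agonist mode: compounds and dopamine controls were applied to plated cells for 90 min at 37 degrees C after an overnight attachment at 1500 cells/well. Luminescent read-out followed 30 - 60 minutes at room temperature with DiscoveRx detection reagent.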
D1 PAM – human D1 dopamine receptor positive modulation; 360,000 compounds, 0.036% hits; HEK293 TREx D1 cells, calcium flux, dopamine EC20 potentiation; potentiation, % at 10 µM; AID 504651; in the data active = potentiation above about 30%; also: 0% is about no effect
Target sequence (P21728 whole entry, looked up): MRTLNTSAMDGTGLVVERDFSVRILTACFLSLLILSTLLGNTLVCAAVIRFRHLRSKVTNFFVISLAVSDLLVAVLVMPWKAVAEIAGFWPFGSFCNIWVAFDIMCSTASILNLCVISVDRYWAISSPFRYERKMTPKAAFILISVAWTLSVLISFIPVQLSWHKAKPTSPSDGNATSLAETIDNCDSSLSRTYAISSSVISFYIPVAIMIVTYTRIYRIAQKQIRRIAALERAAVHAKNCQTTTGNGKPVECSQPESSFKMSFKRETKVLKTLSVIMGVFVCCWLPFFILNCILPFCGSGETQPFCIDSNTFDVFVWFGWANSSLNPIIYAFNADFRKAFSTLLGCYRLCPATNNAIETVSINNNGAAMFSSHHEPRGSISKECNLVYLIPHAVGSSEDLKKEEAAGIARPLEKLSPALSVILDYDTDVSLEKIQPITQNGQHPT
D1 ag – human D1 receptor agonism. 360,000 compounds, 1% hits. HEK293 T-REx D1 cells, calcium flux, agonist mode. activation, % at 2 µM. P21728. AID 504660; in the data active = activation above about 30%; also: 0% is about no effect
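Tetracycline-induced HEK293 TREx D1 cells, force-coupled to calcium signalling, were dye-loaded with a no-wash calcium kit. Compound was pin-added after a 10 s baseline. Fluorescence was read kinetically at 1 cycle/s for 180 s, with calcium rises flagged as agonism.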
D1 antagonist – blocks dopamine activation of the human D1 receptor. HEK293 TREx D1 cells, calcium flux, dopamine EC80; stronger effect = lower value. activity change, negative = inhibition, % at 10 µM. 360,000 compounds, 3.2% hits; in the data active = activity change below about -30%; also: % is scaled to controls: 0 for no effect and ±100 for the full control effect
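Compound effects on dopamine-evoked calcium signalling were measured in tetracycline-induced HEK293 Trex D1 cells. Dopamine at EC80 followed a 180 s compound pre-read, and fluorescence was tracked kinetically for 180 s more.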
* marks the source's active call; other numbers are inactive results; ? = inconclusive; / = no result shown; ! = not active in a repeat.

SMILES	D3 antag	Chronic BCR inh	DRD3 agonist	D1 PAM	D1 ag	D1 antagonist
CC(C)(C)CC(=O)Nc1cccc(-c2cn3cccnc3n2)c1	19	5%	-5	4	0	-9
CC(=O)N[C@@H](Cc1ccc(O)cc1)C(=O)N[C@H](C(=O)N[C@@H](C)C(=O)N[C@H](C#N)CC(=O)O)C(C)C	/	6%	/	-2	2	-17
Cn1nnnc1Sc1ncnc2scc(-c3cccc(Cl)c3)c12	/	/	/	6	4	14
O=C(c1ccc2ncsc2c1)N1CCN(c2cccc(C(F)(F)F)c2)CC1	-1	?	-1	1	10	-5
C=CCN=c1scc(-c2ccc3c(c2)NC(=O)CO3)n1/N=C(\C)c1ccccn1	-53*	-1%	-16	-4	2	-18
Clc1ccc(CNCCCSc2ncccn2)cc1	-78*	?	-20	-4	3	2
CC1=C(C(=O)OCc2ccccc2)C(c2ccc(C)o2)C2=C(CCCC2=O)N1 (centres undefined)	12	-3%	1	-5	1	-21
CC(=O)Nc1ccc(C(=O)N2CCCC(c3cc(C(=O)Nc4ccccc4)no3)C2)cc1 (centres undefined)	0	/	-2	/	/	/
CC1CCCN(CC(O)COCC2COc3ccccc3O2)C1 (centres undefined)	15	5%	-4	0	0	-1
OCC1OC(n2cnc3c(NC4CCCCC4)ncnc32)C(O)C1O (centres undefined)	-9	13µM*	1	-2	-3	4
COC(=O)C1CCN(Cc2cn(-c3ccccc3)nc2-c2ccc3c(c2)OCO3)CC1	-69*	?	-2	-4	4	8
COc1ccc(O)c(/C=N/n2c(-c3ccco3)csc2=Nc2cccnc2)c1	5	7%	2	-5	4	-42*
O=C(Cn1c(=O)n(Cc2ccc(F)cc2)c(=O)c2sc3ccccc3c21)NCc1ccccc1	/	/	-7	-1	3	-5
CCOc1ccc(S(=O)(=O)N(CC(=O)NC2CCCC2)c2ccc(F)cc2)cc1	-52*	/	8	/	/	/
Cc1cc(C)nc(NC2=NCC(=O)N2c2cc(Cl)cc(Cl)c2)n1	-4	-1%	-2	-5	6	6
Cc1ccccc1NC(=O)NCc1cccnc1	2	/	-2	/	/	/
Nn1cnnc1N/N=C/c1cc(Br)cc(Br)c1O	-90*	?	-9	-3	3	-2
Cc1ccc(NC(=O)Cn2c(=O)n(Cc3ccccc3)c(=O)c3c(C)c(C)sc32)c(C)c1	/	/	7	1	-1	-8
O=C(Nc1ccc(N2CCCC2)cc1)c1ccc(Cl)cc1Cl	-10	-2%	5	1	-1	-9
CCOC(=O)C1(Cc2ccccc2C)CCCN(C(=O)CN2CCCCC2=O)C1 (centres undefined)	-21	-1%	58*	0	4	20
CCN1c2ccccc2-c2nc(SCC(=O)Nc3cccc(C(F)(F)F)c3)ncc2S1(=O)=O	/	/	8	-2	5	10
COc1cccc(-n2c(SCC(=O)Nc3nnc(C)s3)nc3c([nH]c4ccccc43)c2=O)c1	/	/	5	-3	0	-12
COC(=O)c1ccc(C(=O)OC)c(NC(=O)c2c(-c3ccccc3)noc2C)c1	/	/	2	-2	-3	6
O=C(NC1CCCCC1)c1cc2cc(Br)ccc2o1	10	?	-17	3	4	-8
CS(=O)(=O)N1Cc2ccccc2CC1C(=O)O (centres undefined)	7	-1%	5	-9	3	-43*
SMILES	D3 antag	Chronic BCR inh	DRD3 agonist	D1 PAM	D1 ag	D1 antagonist
CCCSc1nnc(NC(=O)c2cc(=O)c3ccccc3o2)s1	/	/	-7	2	2	-8
O=C1C2C3C=CC(C4CC34)C2C(=O)N1CCCCN1CCN(c2ccc(F)cc2)CC1 (centres undefined)	-85*	/	-32	/	/	/
CCCCN(Cc1cc2cc(C)ccc2[nH]c1=O)C(=O)c1cccc(Cl)c1	/	/	9	5	0	19
CCc1nnc(NC(=O)CSc2nccn2Cc2ccc(F)cc2)s1	/	/	-15	0	5	-11
O=C(NCCc1csc(-c2cccnc2)n1)c1ccccc1	16	-15%	-12	3	0	-47*!
O=C(O)CCC(=O)Nc1nnc(C(F)(F)F)s1	0	?	9	-1	3	3
CCOC(=O)N(C)C[C@@H]1OCc2cnnn2CCCC(=O)N([C@H](C)CO)C[C@H]1C	15	/	5	/	/	/
COCCCN1C(=O)C(CC(=O)NCCCCc2ccccc2)CC(C(=O)N(C(C)C)C(C)C)=C1C (centres undefined)	1	/	-1	/	/	/
Cc1cc(C(C)(C)C)c(O)c(C)c1CC1=NCCN1	-98*	-3%	-44	4	0	8
CC(=O)c1ccc(N2CCN(S(=O)(=O)c3ccc4c5c3CC(=O)N5CC(C)S4)CC2)cc1 (centres undefined)	-11	?	-15	-13	7	-57*
CC1Cc2ccccc2N1S(=O)(=O)c1cccs1 (centres undefined)	-110*	?	13	0	1	1
OCCC1CN(CCCc2ccccc2)CCN1Cc1ccc(F)cc1 (centres undefined)	-56*	1%	-34	0	8	1
COc1cc(OC)c(NC(=O)c2noc3c2CSc2ccccc2-3)cc1Cl	/	/	34*	-1	4	-1
CCCCN1C(=O)C(CC(=O)NC2CCCCC2)CC(C(=O)N2CCOCC2)=C1C (centres undefined)	-54*	/	8	/	/	/
Cc1nc2c(OCCC3CCCCC3)cccn2c1N(C)C(=O)CCC1CCCC1	-67*	/	-16	/	/	/
CSCCC(NC(=O)c1ccccc1Cl)C(=O)NCCOc1ccc(C)cc1 (centres undefined)	-1	/	0	/	/	/
Fc1ccc(CNC(=S)Nc2ccc(OC(F)F)cc2)cc1	-4	4%	2	-7	26	-42*
C#CCOCCOCCOCCNc1nc(N2CCN(C(=O)Cn3cc(CCO)nn3)CC2)nc(N2CCN(C(=O)[C@H](Cc3ccc(O)cc3)n3cc(CCO)nn3)CC2)n1	?	/	47*	/	/	/
